Laboratory results as given in PubChem BioAssay.
The source made the active and inactive calls.

How the values were obtained:
Albumin (Bos taurus) = Albumin (Bos taurus) (UniProt P02769); test: compounds binding labelled BSA control protein – biochemical, small-molecule microarray, Alexa647 label, 635/667 nm fluorescence, artefact control for SMM control protein annotation, profiling panel (AID 1118); conditions: BSA-A647 binding, fluorescence 635 nm, higher = more signal;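 note: score merges 667 nm emission intensity and signal-to-noise per printed compound spot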
[1] = probe aXIP binding to arrayed compounds – biochemical, NeuroSMM set, 635/667 nm fluorescence, primary screen (AID 1119); conditions: small-molecule microarray, higher = more signal, called active from +8 up or from −8 down;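 note: probe is the protein aXip251-270 applied at 1 µg/mL to compound-printed slides; binding of probe to printed compounds measured as 667 nm fluorescence plus signal to noise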
[2] = probe aNOTCH3 binding on compound microarray – biochemical, small-molecule microarray, 635/667 nm fluorescence, primary screen (AID 1120); conditions: higher = more signal;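 note: probe is a biotin-tagged antibody raised against NOTCH3 rather than NOTCH3 protein; score merges spot fluorescence near 667 nm with spot signal to noise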
[3] = probe aNOTCH2 binding on compound microarray – biochemical, small-molecule microarray, 635/667 nm fluorescence, primary screen (AID 1121); conditions: higher = more signal;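 note: score merges feature fluorescence read at 667 nm with its signal to noise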
[4] = target: Carbonic anhydrase 2 (Homo sapiens) (UniProt P00918); test: compounds binding carbonic anhydrase 2 – biochemical, small-molecule microarray, Alexa647-labelled CAII, profiling panel (AID 1122); conditions: CAII-A647 binding fluorescence, higher = more signal
[5] = COS7 lysate on small-molecule microarray, probe aHis, 635 nm (AID 1123); conditions: COS7 cell lysate, fluorescence, higher = more signal;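 note: z-score combines 667nm fluorescence intensity with signal-to-noise per printed compound spot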
[6] = probe aLAP1 signal on lysate-treated microarray – cell lysate, small-molecule microarray, COS7 lysate, primary screen (AID 1124); conditions: probe aLAP1, fluorescence, higher = more signal;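 note: lysate comes from COS7 cells expressing LAP1 and is applied at 0.3 µg/mL; score merges spot fluorescence near 667 nm with signal-to-noise over triplicate slides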
Sam68 (KHDRBS1) = test: compounds binding KHDRBS1 protein – biochemical, small-molecule microarray, 635 nm fluorescence, primary screen (AID 1125); conditions: higher = more signal;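 note: score merges 667 nm channel intensity with signal to noise over triplicate slides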
[7] = test system: Chordin-like protein 2 (CHRDL2); test: compounds binding chordin-like 2 – biochemical, small-molecule microarray, 635 nm fluorescence, primary screen (AID 1126); conditions: fluorescence 635 nm, higher = more signal;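 note: printed compound slides probed with Chrdl2 protein at 4 µg/mL for 1 h at 4 C; score merges 667 nm emission intensity with signal to noise over three replicate slides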
[8] = target: Concanavalin-A (Canavalia ensiformis) (UniProt P02866); test: compounds binding concanavalin A lectin – biochemical, small-molecule microarray, Alexa647 label, 635 nm, artefact control for SMM control protein annotation, primary screen (AID 1127); conditions: ConA-A647 binding fluorescence, higher = more signal;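 note: z combines 667 nm emission intensity with signal-to-noise across three replicate slides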
[9] = compounds binding Alexa647 anti-His antibody – biochemical, small-molecule microarray, 635 nm fluorescence, artefact control for SMM control protein annotation, primary screen (AID 1128); conditions: higher = more signal;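 note: score merges feature fluorescence with signal-to-noise for each printed compound spot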
[10] = test system: Human papillomavirus type 1a E7 protein (residues 1-88); test: HPV1a E7 small-molecule binders, primary screen, biochemical, small-molecule microarray, residues 1-88, 635 nm (AID 1129); conditions: small-molecule microarray binding, fluorescence 635 nm; higher = more signal
[11] = target: Focal adhesion kinase 1 (Homo sapiens) (UniProt Q05397); test: PTK2 protein binding on printed compound slides – biochemical, small-molecule microarray, 635/667 nm fluorescence, BSA, DTT, primary screen (AID 1130); conditions: 635 nm fluorescence, higher = more signal;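 note: composite of spot emission at 667 nm and signal to noise over triplicate slides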
[12] = test system: Fibrinogen (Alexa647-labelled); test: Alexa647-fibrinogen binding to printed small molecules – biochemical, small-molecule microarray, 635/667 nm fluorescence, artefact control for SMM control-protein annotation, profiling panel (AID 1131); conditions: fibrinogen-A647 binding fluorescence, higher = more signal;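 note: z-score merges 667 nm fluorescence with per-spot signal-to-noise over triplicate slides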
[13] = target: Follistatin (Homo sapiens) (UniProt P19883); test: FST protein binding to printed compounds – biochemical, small-molecule microarray, 635/667 nm fluorescence, primary screen (AID 1132); conditions: 635 nm fluorescence, higher = more signal
[14] = target: Fibroblast growth factor 2 (Homo sapiens) (UniProt P09038); test: basic fibroblast growth factor binding to printed compounds – biochemical, small-molecule microarray, 635/667 nm fluorescence, primary screen (AID 1133); conditions: FGF2, fluorescence 635/667, higher = more signal
[15] = JC-1 mitochondrial potential readout, lung cancer cells – cell-based, A549, JC-1 fluorescence, basal, 24 h, 100 nL, profiling panel (AID 1138); conditions: higher = more signal;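 note: A549 lung adenocarcinoma cells under basal conditions with no added stimulus; test concentration not given here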
Lefty1 = Lefty1 protein binding to printed compounds – biochemical, small-molecule microarray, 635/667 nm fluorescence, primary screen (AID 1139); conditions: fluorescence 635/667, higher = more signal
[16] = test system: wheat germ agglutinin (Triticum aestivum), Alexa647-labelled; test: Alexa647-WGA lectin binding to printed small molecules – biochemical, small-molecule microarray, 635/667 nm fluorescence, artefact control for SMM control-protein annotation, profiling panel (AID 1140); conditions: WGA-A647 binding, 635 nm fluorescence, higher = more signal;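 note: score merges 667 nm feature emission with signal to noise over triplicate slides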
[17] = target: Luciferin 4-monooxygenase (Photinus pyralis) (UniProt P08659); test: inhibition of purified Photinus pyralis luciferase – biochemical, luminescence, purified enzyme, 2006 set, primary screen (AID 1141); conditions: purified firefly luciferase, SteadyGlo luminescence, 30 min; higher = more signal, called active from +8 up or from −8 down;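 note: cell-free assay with purified firefly luciferase at 100 ng per well in PBS; test concentration not given here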
Luciferin 4-monooxygenase (Photinus pyralis), sequence (P08659 whole entry, looked up): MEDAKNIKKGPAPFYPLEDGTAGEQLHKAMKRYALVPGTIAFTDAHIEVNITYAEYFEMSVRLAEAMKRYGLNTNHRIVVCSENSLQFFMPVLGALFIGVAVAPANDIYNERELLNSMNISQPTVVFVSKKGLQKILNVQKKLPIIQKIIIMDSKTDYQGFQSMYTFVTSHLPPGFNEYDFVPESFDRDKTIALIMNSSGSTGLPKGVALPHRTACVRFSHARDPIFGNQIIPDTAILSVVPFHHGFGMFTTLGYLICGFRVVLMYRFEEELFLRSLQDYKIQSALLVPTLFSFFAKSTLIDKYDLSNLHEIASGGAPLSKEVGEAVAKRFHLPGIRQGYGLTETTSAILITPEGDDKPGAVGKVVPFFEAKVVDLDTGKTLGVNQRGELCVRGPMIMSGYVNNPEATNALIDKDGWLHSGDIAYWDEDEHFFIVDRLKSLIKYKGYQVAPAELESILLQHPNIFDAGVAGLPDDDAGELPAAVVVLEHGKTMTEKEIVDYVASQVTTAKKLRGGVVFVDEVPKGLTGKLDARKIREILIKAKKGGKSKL

Albumin (Bos taurus), sequence (P02769 whole entry, looked up): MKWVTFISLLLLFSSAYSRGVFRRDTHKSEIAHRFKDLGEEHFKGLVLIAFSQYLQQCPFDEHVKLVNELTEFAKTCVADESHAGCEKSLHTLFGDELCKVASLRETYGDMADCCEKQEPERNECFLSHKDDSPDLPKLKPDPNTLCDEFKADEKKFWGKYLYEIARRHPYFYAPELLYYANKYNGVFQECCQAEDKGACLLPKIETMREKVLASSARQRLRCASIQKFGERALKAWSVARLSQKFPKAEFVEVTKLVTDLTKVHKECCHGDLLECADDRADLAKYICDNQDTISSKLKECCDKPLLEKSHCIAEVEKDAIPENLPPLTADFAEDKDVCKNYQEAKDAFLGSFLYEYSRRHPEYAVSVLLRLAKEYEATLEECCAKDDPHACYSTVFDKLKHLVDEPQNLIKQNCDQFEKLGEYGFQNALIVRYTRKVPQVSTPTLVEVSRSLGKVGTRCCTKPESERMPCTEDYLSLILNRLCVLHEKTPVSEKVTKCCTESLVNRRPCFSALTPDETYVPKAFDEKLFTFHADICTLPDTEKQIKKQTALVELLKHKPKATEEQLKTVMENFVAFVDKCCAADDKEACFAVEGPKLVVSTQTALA
Fibroblast growth factor 2 (Homo sapiens), sequence (P09038 whole entry, looked up): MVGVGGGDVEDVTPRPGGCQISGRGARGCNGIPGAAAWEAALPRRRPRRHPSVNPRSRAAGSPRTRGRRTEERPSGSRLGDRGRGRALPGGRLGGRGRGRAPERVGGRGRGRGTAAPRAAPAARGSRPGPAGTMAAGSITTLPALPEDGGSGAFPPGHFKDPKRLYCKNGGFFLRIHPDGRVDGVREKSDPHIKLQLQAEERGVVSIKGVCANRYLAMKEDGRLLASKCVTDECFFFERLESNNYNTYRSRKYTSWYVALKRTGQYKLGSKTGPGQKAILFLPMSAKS
Concanavalin-A (Canavalia ensiformis), sequence (P02866 whole entry, looked up): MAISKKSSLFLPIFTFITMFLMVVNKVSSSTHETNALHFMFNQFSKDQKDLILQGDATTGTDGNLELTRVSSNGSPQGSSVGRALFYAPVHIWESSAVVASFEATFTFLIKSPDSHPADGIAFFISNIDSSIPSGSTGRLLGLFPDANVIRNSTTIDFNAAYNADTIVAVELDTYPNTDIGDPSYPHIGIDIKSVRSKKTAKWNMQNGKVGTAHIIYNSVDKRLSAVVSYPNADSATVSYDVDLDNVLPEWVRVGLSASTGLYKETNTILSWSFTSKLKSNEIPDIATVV
Follistatin (Homo sapiens), sequence (P19883 whole entry, looked up): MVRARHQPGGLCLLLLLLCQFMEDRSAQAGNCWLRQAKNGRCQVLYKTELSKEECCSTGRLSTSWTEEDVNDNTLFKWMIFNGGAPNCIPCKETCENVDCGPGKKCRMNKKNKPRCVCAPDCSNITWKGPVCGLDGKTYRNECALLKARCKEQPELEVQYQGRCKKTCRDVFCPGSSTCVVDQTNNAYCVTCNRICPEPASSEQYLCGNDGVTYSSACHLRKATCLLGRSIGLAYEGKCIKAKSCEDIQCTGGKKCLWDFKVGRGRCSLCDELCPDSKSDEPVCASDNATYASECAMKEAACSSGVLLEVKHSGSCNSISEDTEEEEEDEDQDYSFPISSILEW
Focal adhesion kinase 1 (Homo sapiens), sequence (Q05397 whole entry, looked up): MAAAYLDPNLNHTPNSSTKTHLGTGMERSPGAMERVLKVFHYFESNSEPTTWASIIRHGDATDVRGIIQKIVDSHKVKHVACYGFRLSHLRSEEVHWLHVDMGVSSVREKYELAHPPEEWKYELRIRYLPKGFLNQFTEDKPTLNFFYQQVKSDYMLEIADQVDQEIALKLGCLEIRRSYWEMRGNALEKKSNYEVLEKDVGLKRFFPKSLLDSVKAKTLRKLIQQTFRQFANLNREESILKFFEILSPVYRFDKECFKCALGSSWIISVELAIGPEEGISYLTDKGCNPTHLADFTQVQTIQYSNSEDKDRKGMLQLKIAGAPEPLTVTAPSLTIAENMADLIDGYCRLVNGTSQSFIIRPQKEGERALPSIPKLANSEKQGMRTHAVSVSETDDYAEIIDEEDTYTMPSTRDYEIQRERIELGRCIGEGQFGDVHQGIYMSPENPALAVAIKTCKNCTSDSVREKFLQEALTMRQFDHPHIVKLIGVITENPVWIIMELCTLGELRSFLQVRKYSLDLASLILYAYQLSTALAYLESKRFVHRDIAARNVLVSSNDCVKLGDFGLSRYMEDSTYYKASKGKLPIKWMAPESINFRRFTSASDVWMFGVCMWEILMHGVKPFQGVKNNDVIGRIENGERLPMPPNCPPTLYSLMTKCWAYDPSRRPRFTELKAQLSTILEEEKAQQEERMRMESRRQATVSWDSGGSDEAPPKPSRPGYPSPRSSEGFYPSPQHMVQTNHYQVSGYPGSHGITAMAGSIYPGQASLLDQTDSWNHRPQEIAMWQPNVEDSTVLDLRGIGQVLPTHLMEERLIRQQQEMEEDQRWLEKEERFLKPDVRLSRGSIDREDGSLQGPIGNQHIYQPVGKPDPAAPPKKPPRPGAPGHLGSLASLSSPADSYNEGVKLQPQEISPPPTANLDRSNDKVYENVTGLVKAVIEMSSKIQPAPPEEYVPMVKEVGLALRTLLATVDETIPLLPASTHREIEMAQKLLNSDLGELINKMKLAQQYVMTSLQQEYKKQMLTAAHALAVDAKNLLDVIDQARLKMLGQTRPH

SMILES | composite z-score (Albumin (Bos taurus)) | composite Z-score [1] | composite z-score [2] | composite z-score [3] | composite z-score [4] | composite z-score [5] | composite z-score [6] | composite z-score (Sam68 (KHDRBS1)) | composite z-score [7] | composite z-score [8] | composite z-score [9] | composite z-score [10] | composite z-score [11] | composite z-score [12] | composite z-score [13] | composite z-score [14] | z-score [15] | composite z-score (Lefty1) | composite z-score [16] | z-score [17]
C=C(C(=O)CC[C@H](OC(C)=O)c1ccc(CO)o1)C(C)C | -0.348 | 0.481 (inactive) | -0.0264 | -0.0795 | 0.614 | 0.297 | 0.629 | 0.596 | -0.413 | -0.0824 | -0.361 | -0.0631 | 0.384 | 0.4 | 0.853 | 1.01 | 0.191 | 0.299 | -0.432 | -2.12 (inactive)
[N-]=[N+]=Nc1ccccc1[C@H]1OC(c2ccc(OCCCO)cc2)=N[C@@]1(Cc1ccccc1)C(N)=O | 0.869 | 0.382 (inactive) | 0.416 | 0.0521 | 0.623 | 0.798 | 0.577 | 1.31 | -0.751 | 1.16 | 2.59 | 1.21 | 0.0957 | 0.997 | 1.32 | 0.479 | 1.5 | 0.97 | 1.37 | -12.6 (active)
CC(C)C[C@@H]1NC(=O)[C@@]23C(=O)N[C@@H](Cc4ccccc4)C2[C@H](C)[C@@]2(C)O[C@H]2C3/C=C/CC/C=C/CNC(=O)[C@@H](C)NC1=O (stereo not given in full) | -1.38 | -0.162 (inactive) | 0.0426 | -0.179 | -0.515 | -0.262 | 0.0036 | 0.179 | 0.906 | 0.204 | -0.764 | -0.649 | 0.138 | -0.875 | 1.23 | 1.12 | -0.168 | 1.5 | -0.578 | -0.8 (inactive)
C=CC[C@]1(C(=O)N2CCCCC2)COC(c2ccc(OCCCO)cc2)=N1 | 0.837 | -0.216 (inactive) | -0.152 | -0.173 | 0.818 | 2.22 | 0.523 | -0.48 | -0.802 | -1.46 | -1.2 | 0.633 | -0.0161 | -0.236 | -0.465 | -0.453 | 2.27 | -0.45 | -1.3 | -2.65 (inactive)
COC(=O)C1=CC(CCCO)=CC(C2CC2)N(Cc2cc3c(cc2Br)OCO3)C=C1C(=O)OC (stereo not given) | 1.01 | 0.305 (inactive) | 0.102 | 0.0247 | 0.92 | 2.44 | 1.65 | 1.3 | -0.547 | 1.07 | 2.68 | 0.86 | 0.149 | 0.931 | -0.107 | -0.3 | 1.27 | -0.648 | 1.4 | -1.24 (inactive)
O=C(NC1CC1)[C@@H]1c2ccccc2C(=O)N(Cc2ccccc2C(F)(F)F)[C@H]1c1ccc(CO)cc1 | 0.289 | 2.36 (inactive) | 0.0194 | -0.0173 | 0.676 | 2.26 | 0.234 | 1.35 | 0.102 | 1.08 | 0.911 | 1.1 | 0.829 | 0.428 | 0.928 | 0.86 | 2.04 | 0.159 | 0.527 | -0.945 (inactive)
COc1ccc([Si](C)(C)[C@H]2[C@H](CC(=O)N(CCO)Cc3ccccc3)O[C@@]3(C(=O)N(Cc4cccc(N5C(=O)COc6ccccc65)c4)c4ccccc43)[C@@H]2C)cc1 | -1.06 | 0.616 (inactive) | 0.0961 | -0.118 | 0.462 | 1.69 | -0.045 | 0.897 | 0.81 | 1.06 | 1.11 | 0.965 | 1.45 | 0.147 | 1.05 | 1.52 | -0.0909 | 1.26 | 0.528 | -1.8 (inactive)
CC(C)(C)OC(=O)CC[C@@]12N=C(c3ccc(OCCCO)cc3)O[C@@H]1c1ccccc1N(Cc1ccccc1)C2=O | 0.0674 | 1.83 (inactive) | -0.122 | -0.0318 | 0.434 | 1.67 | 0.583 | 1.15 | 0.145 | 1.05 | 2.92 | 1 | 1.16 | 0.214 | 1.39 | 0.54 | 1.43 | 0.345 | 0.036 | -2.14 (inactive)
C=C(COC)C(=O)CC[C@@H](OC(=O)c1ccccc1-c1ccccc1C(=O)O)c1cccc(OCCO)c1 | -0.39 | -0.122 (inactive) | -0.15 | -0.154 | 0.713 | 0.19 | -0.402 | -0.296 | 0.192 | 0.375 | -1.24 | -0.533 | -0.508 | -0.661 | 1.27 | 0.866 | 1.46 | 0.299 | -0.478 | -3.64 (inactive)
O=c1n(-c2ccccc2)c(=O)n2n1CC(COc1ccccc1)=C1[C@@H](CCc3ccccc3)OB(O)C[C@@H]12 | 0.488 | 0.237 (inactive) | 0.0596 | -0.063 | 0.0107 | 0.516 | 0.362 | 1.3 | 0.0848 | 0.515 | 1.01 | 1.04 | 0.12 | 0.501 | 0.763 | 0.853 | 1.25 | 1.52 | 0.576 | -1.2 (inactive)
